# Compounds with a hit are over-represented: about 11% of the library has one in this group of screens.
# Pf growth 96h: P. falciparum growth inhibition at 96 hour, primary screen for plastid delayed-death inhibitors; hit rate 6.9% among 320,000; Potency, µM (titrated, usually from 28.7 µM), for inactives: at the top dose activity change, negative = inhibition, hits mostly inhibitors; P. falciparum luciferase reporter growth, 96 h; also: % is scaled to controls: 0 for no effect and ±100 for the full control effect
#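 P. falciparum expressing integrated firefly luciferase grown in erythrocytes (2% hematocrit, 0.05% parasitemia final) with compounds for 96 hours at 37 C, 5% CO2. Growth inhibition read as loss of luminescence after adding luciferase detection reagent.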
# HCV inh: HCV inhibition; Huh7.5.1 HCVcc-Cre infection, luciferase reporter, 44 h; Potency, µM (highest dose often 41.8 µM), without a hit: at the highest dose activity change, negative = inhibition, most hits filed as inhibitors; hit rate 3.4% among 340,000; also: % is scaled to controls: 0 for no effect and ±100 for the full control effect
#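 Cells seeded at 1,000/well and cultured 4 h, then compounds added followed by HCVcc-Cre virus (~0.5 moi). After 44 h further culture, luciferase substrate was added, plates held 15 min at room temperature, and luminescence read for 15 sec.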
# Vaccinia mCherry: vaccinia inhibition (mCherry reporter) | Vaccinia virus mCherry reporter infection, fluorescence | Potency, µM (series often up to 36.5 µM), for inactives: at the highest dose activity change, negative = inhibition, most hits filed as inhibitors | hit rate 0.63% among 310,000; calls by dose curve; tested in A549 cells; also: % is scaled to controls: 0 for no effect and ±100 for the full control effect; nearly all actives have a fitted effect of over 35% in size
# VACV Venus inh: vaccinia inhibition (Venus reporter); AID 720580; Vaccinia virus Venus reporter expression, fluorescence; Potency, µM (doses to about 36.5 µM), inactives show at the highest dose activity change, negative = inhibition, hits mostly inhibitors; hit rate 0.46% among 330,000; calls by dose curve; tested in A549 cells; also: % is scaled to controls: 0 for no effect and ±100 for the full control effect; nearly all actives have a fitted effect of over 30% in size
# NS1 function inh: inhibitors of influenza NS1 protein function; hit rate 0.4% among 270,000; AID 2326; Potency, µM (top dose mostly 46.1 µM), inactives show at the top dose activity, positive = more growth; calls by dose curve; also: actives are rising curves; nearly all actives have a fitted effect of over 50% in size
#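 Read-out: OD600 growth recovery of NS1-expressing budding yeast. Cells grown overnight at 30C in -URA glucose medium, washed, resuspended and diluted 1:100 in 2% galactose assay medium, pH 6.0. Same strain lacking NS1 served as positive control.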
# Pf growth 48h: inhibits P. falciparum growth in the first generation, 48 h. Potency, µM (highest dose often 28.7 µM), without a hit: at the top dose activity change, negative = inhibition, most hits filed as inhibitors. P. falciparum luciferase growth in erythrocytes, 48 h. AID 504832. hit rate 5.9% among 310,000; also: % is scaled to controls: 0 for no effect and ±100 for the full control effect
#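 Growth was read as firefly luciferase luminescence after a 48 h, 37 C, 5% CO2 exposure of compounds to reporter-bearing P. falciparum cultures (0.1% parasitemia, 2% hematocrit final) in Albumax-supplemented RPMI 1640.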
# * marks the source's active call; other numbers are inactive results; i = inactive; ? = inconclusive; · = not tested or not shown; [ ] = remark or other dose. Unless noted, calls follow the shape of the dose curve; as a rule, active = well fitted inhibition curve with a large enough effect; inconclusive = small, poorly fitted or top-dose-only effect, or another doubt; inactive = no such curve, though single readings can be large or run the other way. Potency is read from the fitted curve at half-maximal effect.
SMILES,Pf growth 96h,HCV inh,Vaccinia mCherry,VACV Venus inh,NS1 function inh,Pf growth 48h
Cc1nc(Cl)c(C(=O)NC(=O)Nc2cccc(C(F)(F)F)c2)c(C)c1[N+](=O)[O-],?,-8%,-13%,-3%,24%,-3%
COc1ccc(C)cc1NC(=O)c1ccc2c(SCC(=O)O)c3c(nc2c1)CCCC3,8.3µM*,-12%,6%,6%,-3%,?
O=S(=O)(c1ccccc1Cl)N1CCCC1c1nc(-c2ccc(Cl)cc2)no1 (configuration not stated),21%,10µM*,·,·,4%,0%
CSc1cccc(NS(=O)(=O)c2ccc3c(c2)CCN3C(C)=O)c1,?,5.6µM*,·,·,-1%,·
COc1cccc(-n2c(-c3ccco3)nc3c(cnn3-c3ccc(Cl)cc3)c2=O)c1,·,·,-24%,-16%,·,·
CCN(CC)S(=O)(=O)c1ccc(Cl)c(NC2=NCCCCC2)c1,-21%,3%,i,-7%,·,?
COc1cc(N/N=C(\C)c2ccc(N)cc2)nc(-c2ccccc2)n1,?,11µM*,·,·,·,-6%
Cc1ccc(Cl)cc1N1CCN(C(=O)c2cnn(C)c2C2CCN(C(=O)OC(C)(C)C)CC2)CC1,·,·,-23%,-22%,·,·
CCCC[n+]1c(-c2ccc(Cl)cc2Cl)csc1Nc1ccccc1,1.7µM*,?,-11%,12%,-27%,3.7µM*
CC(=O)c1ccc(N2CCN(S(=O)(=O)c3ccc4c(c3)CC(=O)N4)CC2)cc1,44%,-5%,15%,1%,12%,?
CCCCn1c(N)c(N(CC(C)C)C(=O)c2cc(Cl)nc3ccccc23)c(=O)[nH]c1=O,-15%,20%,i,-15%,·,?
CC(C(=O)Nc1ccccc1Br)c1ccc([N+](=O)[O-])cc1 (configuration not stated),4.1µM*,?,·,·,3%,13µM*
O=C(CN(C(=O)CNS(=O)(=O)c1ccc(F)cc1)C1CCCC1)NCc1ccco1,7%,-6%,i,-3%,5%,15%
Cc1cc(C)n(-c2ccc(NC(=O)C3CCCCN3C(=O)c3sccc3C)cc2)n1 (configuration not stated),15µM*,?,-19%,-18%,-3%,-11%
C#CCOCCOCCOCCNc1nc(N2CCN(C(=O)CCCCCCCCCCNC(=O)[C@@H](CCSC)n3cc(CCO)nn3)CC2)nc(N2CCN(C(=O)CCCCCCCCCCNC(=O)[C@H](CCSC)n3cc(CCO)nn3)CC2)n1,0.29µM*,4%,-10%,?,·,0.33µM*
COc1cc2c(cc1OC)CN(C(=S)Nc1ccc(OC(F)F)cc1)CC2,?,?,-3%,-4%,·,0%
CCOC(=O)c1cc(CC)sc1/N=C/C1C(=O)CCCC1=O,68%,-2%,-8%,-10%,8%,4%
COCCNc1nnc(SCC(=O)NNC(=O)c2ccccc2)s1,18%,2%,·,·,6%,15%
Cc1ccc2cccc(N)c2n1,0.93µM*,-6%,-13%,-2%,·,-15%
COCCOC1CCN(Cc2cn(Cc3ccccc3)nc2-c2cc3ccccc3o2)CC1,30%,2%,·,·,-5%,?
Cc1cc2nn(-c3ccccc3)nc2cc1NC(=O)c1cccs1,?,?,-22%,-15%,-4%,20%
Cc1c(C(=O)Nc2ccc(C(=O)Nc3ccccc3)cc2)cccc1[N+](=O)[O-],7%,?,-7%,4%,-12%,2%
CCn1c2ccccc2c2cc(NC(=O)c3cccc([N+](=O)[O-])c3C)ccc21,?,4µM*,?,?,8%,-6%
c1ccc(OCCN2CCNCC2)cc1,·,-8%,-7%,2%,·,·
Cc1csc(Sc2ccc(S(=O)(=O)N3CCCC3)cn2)n1,-17%,-10%,8.9µM*,?,·,-28%
SMILES,Pf growth 96h,HCV inh,Vaccinia mCherry,VACV Venus inh,NS1 function inh,Pf growth 48h
CCOC(=O)Cc1csc(NC(=O)C(CC(C)C)NC(=O)C2CCCCC2)n1 (configuration not stated),?,14µM*,·,·,·,?
CN1CCC(=C(c2ccccc2)c2ccc(Br)cc2)CC1,·,8.9µM*,·,·,·,·
CC(C)(C)NCC(O)COc1ccccc1C1CCCC1 (configuration not stated),5.2µM*,?,-18%,?,·,2.6µM*
COc1ccc(-c2nc(CN3CCC(C(=O)NCc4ccc(F)cc4)CC3)c(C)o2)cc1OC,·,·,-16%,-17%,·,·
Cc1scc(C(=O)N/N=C/c2ccc(OCC(C)C)cc2)c1C,12µM*,?,?,-29%,-18%,·
Cc1nn(-c2ccccc2)c2[nH]c(=O)c(CNCCN3CCOCC3)cc12,-6%,8%,-8%,-2%,-4%,-2%
CN(CC(=O)Nc1ccc(OC(F)(F)F)cc1)C(=O)c1ccc(N2CCCC2=O)cc1,-21%,4.5µM*,·,·,·,-15%
CCc1c(C)sc2c1CCN(Cc1ccccc1C#N)C2c1ccccc1 (configuration not stated),·,·,-19%,-6%,·,·
O=C(NCCNC(=O)c1cc(OCC(F)(F)F)ccc1OCC(F)(F)F)Nc1ccccc1,?,?,·,·,-4%,31%
O=C(COC(=O)c1cncc(Br)c1)Nc1ccc2c(c1)OCO2,-20%,15%,-5%,4%,·,16%
COc1ccc(C2=NNC(c3cc(Cl)cc4c3OCOC4)C2)c(O)c1 (configuration not stated),2%,·,·,·,15%,8.3µM*
CC(=O)c1ccc(OCC(=O)c2cc(C)n(-c3ccc4c(c3)OCO4)c2C)cc1,0%,13µM*,-23%,-15%,13%,-14%
CCOC(=O)Cc1c(C)nc2cc(C)nn2c1C,13µM*,0%,-9%,-13%,1%,-1%
COc1ccc(CCNC(=O)CNC(=O)N2CC(=O)Nc3ccccc32)cc1OC,·,·,i,-10%,·,·
Cc1ccc(NC(=O)c2ccc3c(c2)OCCO3)cc1S(=O)(=O)Nc1cccc(Cl)c1,81%,10µM*,-23%,?,?,47%
CC(=O)Nc1ccc(Sc2ncccc2C(=O)Nc2ccc(F)cc2)cn1,6.6µM*,?,-1%,-11%,4%,13µM*
CC(=O)c1cccc(OCC(=O)N2CCN(c3ccc(C(F)(F)F)cn3)CC2)c1,7.4µM*,?,·,·,·,-28%
O=S(=O)(c1ccc(F)cc1)c1snnc1-c1ccccc1,?,-22%,?,-21%,·,9.3µM*
CC(C)N(C(=O)COC(=O)[C@@H]1CC(O)CN1S(=O)(=O)c1ccc(C(C)(C)C)cc1)C(C)C (some centres not stated),6.6µM*,17%,i,-18%,·,4.1µM*
Nc1nc(N)c2c(ccc3nccc32)[nH]1,3.7µM*,?,?,?,2%,1.7µM*
Cc1cccc(C)c1NC(=S)N(CCN(C)C)C(C)c1ccccn1 (configuration not stated),?,22%,·,·,·,-16%

# Screening data as filed in PubChem.
